Bioassay records (PubChem BioAssay)
An excerpt weighted towards active compounds, which were near 2.9% of everything screened.
SKN-1 inh: C. elegans SKN-1 inhibition; C. elegans VP596 Pgst-4::GFP/RFP ratio, acrylamide-induced, 24 h; inhibition, % at 21.8 µM; actives 0.49% (n = 360,000); AID 624304;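 active = interference check ratio from 0.5 to 1.5 plus GFP to RFP signal ratio inhibition reaching or exceeding a fixed threshold, cut at about 30% in these data, passing the limit was not always enough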
EP2 mod: modulators of human EP2 prostaglandin E2 receptor. EP2-expressing cells, cAMP HTRF FRET, PGE2 co-stimulation. induction, % at 25 µM. actives 0.83% (n = 260,000). AID 940;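 active = compounds whose cAMP rise, as percent of the full-agonist control response, exceeds 60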;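 note: rat C6 glioma line stably carrying human EP2 under a CMV promoter; the protocol text gives 20 µM as final concentration; 100% = response of wells given 1 µM PGE2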
Target sequence (P43116 whole entry, looked up): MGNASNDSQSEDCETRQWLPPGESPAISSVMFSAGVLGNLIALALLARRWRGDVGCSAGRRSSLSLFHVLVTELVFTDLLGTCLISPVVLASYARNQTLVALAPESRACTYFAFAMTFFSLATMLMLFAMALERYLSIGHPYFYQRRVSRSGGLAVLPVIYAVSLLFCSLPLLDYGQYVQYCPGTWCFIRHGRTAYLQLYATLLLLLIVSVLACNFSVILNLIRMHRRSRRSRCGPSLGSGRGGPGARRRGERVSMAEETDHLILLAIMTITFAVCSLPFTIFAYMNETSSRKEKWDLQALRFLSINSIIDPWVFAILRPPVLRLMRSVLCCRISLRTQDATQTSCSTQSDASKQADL
EP2 antag: EP2 receptor (human) inhibition. P43116. C6 glioma cells expressing human EP2, cAMP TR-FRET; cells stimulated with saturating PGE2. inhibition, % at 25 µM. actives 0.52% (n = 260,000). AID 1422;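 active = percent inhibition above 40 after rounding to a whole number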;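 note: rat C6 glioma host cells with rolipram phosphodiesterase inhibitor present; the protocol text gives 20 µM as final concentration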
PG9 Ab binder: PG9 antibody binding by small molecule; TR-FRET gp120-PG9 antibody binding; actives 0.43% (n = 360,000); inhibition, % at 6.7 µM; in the data active = inhibition above about 8.5%
NR1D1 modulator: modulates human Rev-erb alpha binding to DNA. Rev-erbα–FITC-DNA binding, fluorescence polarization, 90 min. activity, % at 10 µM. actives 0.79% (n = 370,000);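 active = activity above about 14%, limit read from the data; passing the limit was not always enough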;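 note: 0% = DMSO wells with 35 nM protein and 100% = DMSO wells with 750 nM protein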
RAM inhibit: inhibitors of the yeast RAM network; S. cerevisiae dse1pr::URA3 reporter, 5-FOA growth OD615, 2 d; analog-sensitive cbk1-as2 kinase mutant strain; actives 1.8% (n = 190,000); inhibition, % at 50 µM; AID 868;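 active = inhibition above a set limit, 3 SD over mean compound inhibition, cut at about 8.4% in these data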;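 note: 0% = DMSO-only wells with no growth and 100% = 10 µM 1-NA-PP1 full growth; inhibition rescues growth on 5-FOA so higher OD means more RAM inhibition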
Numbers without * were called inactive; · = no result given; ! = a repeat was not active.

SMILES | SKN-1 inh | EP2 mod | EP2 antag | PG9 Ab binder | NR1D1 modulator | RAM inhibit
CCNC(=S)N1CCN(c2cccc(OC)c2)CC1 | · | -18.7 | 14.5 | · | · | ·
O=C(OCC(=O)c1cccs1)c1ccccc1 | 6.7 | 30.6 | 9.6 | 1.4 | 3.6 | 1.7
O=C1Nc2ccccc2C1=Nc1ccc(S(=O)(=O)Nc2nccs2)cc1 | -9.0 | -18.7 | 46.0*! | -1.2 | 0.6 | ·
O=C1c2ccccc2C(=O)c2c([N+](=O)[O-])ccc(O)c21 | 37.4* | -77.0 | 9.1 | -0.1 | -14.3 | ·
O=C(/C=C/Nc1ccc(Br)cc1F)c1ccco1 | 76.4* | 14.2 | 5.6 | -2.0 | -5.1 | 0.6
O=C1COc2ccc(C(=O)COC(=O)Cc3ccc(Cl)cc3)cc2N1 | 2.1 | -24.9 | 10.0 | -0.9 | 2.6 | 1.8
O=C(CN1C(=O)N2CCN=C2c2ccccc21)Nc1ccc(N2CCOCC2)cc1 | · | -25.6 | 8.2 | · | · | ·
Cc1c(/C=C2\SC(=O)NC2=O)c2ccccc2n1C | · | -38.9 | 7.0 | · | · | ·
CC(=O)c1ccc(-n2c(CCC(=O)O)ccc2-c2cccs2)cc1 | 10.4 | 12.8 | 6.0 | -0.7 | -1.0 | 9.7*
COc1cccc(-n2c(SCC(=O)Nc3cc(C)on3)nc3ccccc3c2=O)c1 | 9.3 | -6.2 | 7.1 | 3.0 | 0.0 | 1.1
O=C(CN1CCCC1)N1N=C(c2cccs2)CC1c1cccs1 (configuration not stated) | · | -30.8 | 6.5 | · | · | ·
COc1ccc(C2(NCc3ccc(OC)c(CN4CCOCC4)c3)CCCC2)cc1 | · | -37.2 | 3.5 | · | · | ·
CCc1cc2c(=O)c(-c3nc4ccccc4[nH]3)coc2cc1OC(=O)N1CCOCC1 | 0.8 | -41.2 | 10.5 | -2.0 | 0.8 | 10.8*
CN(Cc1ccccc1)S(=O)(=O)c1ccc2[nH]cc(C(=O)NCC3CCCO3)c(=O)c2c1 (configuration not stated) | -1.1 | -24.8 | · | 0.4 | 1.1 | 8.7*
CN(C)c1ccc(N/C=C/C(=O)c2ccco2)cc1 | 39.5* | -2.4 | 6.9 | -25.7 | 14.1 | -0.1
CSc1nc(N)nc(SCC(=O)c2ccccc2)c1C#N | 11.8 | -41.1 | 11.7 | 4.8 | 12.2 | 3.5
Cc1cc(C)c2c(N)c(C(=O)Nc3cccc(Cl)c3)sc2n1 | · | -17.9 | 11.8 | · | · | ·
COc1ccccc1NC(=O)Cn1cnc2sc(C)c(S(=O)(=O)N3CCCCC3)c2c1=O | -5.7 | -1.3 | 8.0 | -0.1 | 0.7 | 8.9*
COc1ccccc1C(C(=O)NC1CCCC1)N(C(=O)c1csnn1)C1CCCCC1 (configuration not stated) | · | 11.3 | 4.6 | · | · | ·
CCCSc1nc2c(c(=O)n(C)c(=O)n2C)n1Cc1ccc(Cl)cc1 | · | -34.2 | 14.1 | · | · | ·
S=C(NCc1ccccc1)C(=S)NCc1ccccc1 | 38.4* | · | · | -0.3 | 1.8 | ·
COc1nc(-c2ccccc2)ccc1-c1noc(-c2ccco2)n1 | 63.3* | 57.0 | 6.1 | 1.2 | 1.4 | 7.9
CCOC(=O)N1CCN(C(=O)CN(c2cc(C)cc(C)c2)S(C)(=O)=O)CC1 | · | -3.0 | 8.3 | · | · | ·
CCOc1ccc(Nc2nc(NCC3CCCO3)c3ccccc3n2)cc1 (configuration not stated) | 1.0 | -71.6 | 52.1* | -2.4 | 1.2 | -0.6
COc1ccccc1NC(=S)N(Cc1ccco1)Cc1cc2cc(C)c(C)cc2[nH]c1=O | 2.7 | 22.4 | 3.7 | -2.3 | -9.6 | 9.5*
SMILES | SKN-1 inh | EP2 mod | EP2 antag | PG9 Ab binder | NR1D1 modulator | RAM inhibit
CCOC(=O)C1(C)/C(=N/Nc2ccc(Cl)cc2)C(=O)C(=O)N1c1ccccc1 (configuration not stated) | 37.6* | 61.2* | 3.0 | -0.5 | -1.5 | 1.7
COc1ccc([N+](=O)[O-])cc1NC(=O)c1ccc(CN(c2ccc(C)c(C)c2)S(C)(=O)=O)cc1 | 3.5 | 4.7 | 7.7 | -1.9 | 5.3 | 9.7*
COc1ccc(-c2cc(-c3cccs3)c(C#N)c(SCC(N)=O)n2)cc1 | · | -3.1 | 5.8 | · | · | ·
Cn1c(=O)cc(OCCCC(=O)NCc2ccccn2)c2ccccc21 | 7.4 | 12.9 | 4.9 | 0.4 | 5.0 | -0.2
Cc1ccc(OCC(=O)Nc2cccc3nsnc23)c(C)c1 | -13.9 | 29.3 | 14.0 | -0.8 | 8.7 | 7.0
Cc1cc2nc3c(=O)[nH]c(=O)nc-3n(C[C@@H](O)[C@@H](O)[C@@H](O)COP(=O)(O)O)c2cc1C | · | · | · | · | 5.3 | ·
COc1ccccc1N1CCN(C(=O)c2ccc(CSc3ccccc3)cc2)CC1 | 1.4 | -3.9 | 1.4 | 2.9 | 2.8 | 9.8*
Cc1cccc(NC(=O)CCc2nc3sc4c(c3c(=O)[nH]2)CCCC4)n1 | 5.2 | · | · | 0.7 | -9.0 | ·
N#Cc1c(-c2ccccc2)c(-c2ccccc2)nn(CC(=O)NNC(=O)Nc2ccc(Cl)cc2)c1=O | 11.4 | 2.5 | 78.7* | -0.1 | -4.2 | ·
O=C(CN1CCCCC1)Nc1ccc(Oc2ccccc2)cc1 | · | -99.9 | 15.3 | · | · | ·
CN(C)Cc1ccc(CN(C)C2(C)CCS(=O)(=O)C2)cc1 (configuration not stated) | · | -7.8 | 4.3 | · | · | ·
CCOC(=O)C1=C(c2ccccc2)O/C(=C(/C#N)C(F)(F)F)S1 | · | 11.8 | -0.5 | · | · | 6.5
COc1ccccc1NS(=O)(=O)c1cccc(C(=O)OCc2nc3ccccc3s2)c1 | 4.9 | -43.0 | 5.2 | -1.5 | 5.8 | 8.4*
COc1ccc(CCNC(=O)Cc2ccc(OCc3ccccc3)c(OC)c2[N+](=O)[O-])cc1OCc1ccccc1 | 0.7 | -5.8 | · | -1.4 | -4.1 | 9.1*
Cc1cc(C)c(S(=O)(=O)Nc2ccccc2C(=O)OCC(=O)NCc2ccccc2)c(C)c1 | 6.5 | -14.2 | 2.1 | 0.9 | 3.4 | 8.7*
CN1C(=O)/C(=C2\SC(=S)N(CCCCCC(=O)O)C2=O)c2ccccc21 | 0.5 | 74.8* | 5.4 | 0.4 | -1.6 | ·
ClC(Cl)(c1nnnn1-c1ccccc1)c1nnnn1-c1ccccc1 | -5.0 | -41.7 | 80.7* | -2.7 | 0.6 | -1.6
Cc1nn(-c2ccccc2)c2[nH]c(=O)c(CNCCS(=O)(=O)N3CCCC3)cc12 | · | -19.3 | 8.6 | · | · | ·
CCOc1ccc(/C(O)=C2/C(=O)C(=O)N(c3ncccn3)C2c2ccc(C)cc2)cc1 (configuration not stated) | 7.7 | 4.9 | 19.3 | 1.3 | 2.5 | ·
Cc1cc(C)n(CC(=O)NCCc2nc(-c3cccnc3)n[nH]2)n1 | · | 19.9 | · | · | · | ·
CCCC(c1nnnn1C(C)(C)C)N(Cc1ccco1)Cc1cc2cc(C)ccc2[nH]c1=O (configuration not stated) | · | 66.1* | 7.2 | · | · | ·
COc1ccc(OC)c(C(=O)Cn2cnc3c(cnn3-c3ccc(C)cc3)c2=O)c1 | · | 16.2 | 6.4 | · | · | ·
CCOc1ccc(C(=O)NC(=S)N(Cc2ccccc2)Cc2ccccc2)cc1 | 9.1 | 33.0 | 7.4 | 0.7 | 3.0 | 8.6*
Cc1cccc2c1N(CCOc1ccc(C(C)(C)C)cc1)C(=O)C2=O | 6.8 | 19.5 | 10.4 | -0.3 | 4.0 | 3.2
O=C(CSc1nnc(CN2CCOCC2)n1-c1ccc(Cl)cc1)Nc1cc(Cl)ccc1O | 28.5 | -4.0 | 13.4 | -2.3 | -2.1 | 11.3*
O=C(O)CCCNc1cc(N2CCC3(CC2)OCCO3)c2noc3c2c1C(=O)c1ccccc1-3 | · | -28.4 | · | · | · | 8.7*
CC(C)(C)C(=O)N1CCCC1c1nc(-c2cccnc2)n[nH]1 (configuration not stated) | · | 1.9 | 5.1 | · | · | ·
CCn1c(=O)c2ccccc2n(Cc2cccc(C)c2)c1=O | 7.9 | · | · | -1.2 | 1.5 | ·
COc1ccc(CNC(=O)[C@H]2C=CCN2S(C)(=O)=O)cc1 | · | -19.4 | 6.0 | · | · | ·
